The campaign covered roughly 52,000 compounds. About 1,700 (3.3%) were called active. The sample holds actives, similar compounds and a random draw of the others, so the mix is not that of the screen. Values without a mark were called inactive. No stated cut-off is given here; in the data, active means survival mostly below about 52% (no sharp cut-off); inactive means mostly above about 56%.

The subject of the assay is Wild type. Briefly: growth inhibition of S. aureus wild type versus tarO mutant, primary screen, teichoic acid synthesis inhibitors, RN4220, OD600 (AID 463173). The note with it: S. aureus RN4220 wild type/DeltatarO growth, OD600, 18 h, hits give low values, screened at 18.75 µg/mL (by protocol).
Take `CCOc1ccccc1C(=O)N(Cc1cc(OC)c(OC)c(OC)c1)c1ccccn1`: the survival was 82%.
For `CCCN(CCC)CCCNC(=O)Cn1cnc2onc(-c3ccc(F)cc3)c2c1=O` the value was 73%.
For `Cc1cc2ccccc2n1-c1ccc(C(=O)N2CCC(C(=O)NCc3ccc(Cl)cc3)CC2)s1` the value was 63%.
For `Cc1cccc(Cc2c(C)nc3nc(SCC(=O)NCc4ccccc4)nn3c2C)c1` the value was 71%.
With `COc1cc(-c2nnn(CC(=O)Nc3ccc(OC(F)(F)F)cc3)n2)cc(OC)c1OC`, the survival is 92%.
For `COc1ccc(-c2cc(C(=O)Oc3ccc(C)cc3)c3cc(C)ccc3n2)cc1` the value was 22%.
For `COc1ccccc1NC(=O)CSc1ncc2c(n1)-c1cc(Cl)ccc1N(Cc1ccccc1)S2(=O)=O` the value was 77%.
For `CC(C)n1c(N2CCN(Cc3ccc(Cl)cc3)CC2)nc2ccccc21` the value was 128%; for `CCN(c1ccccc1)S(=O)(=O)c1ccc(NC(=O)c2nc(S(C)(=O)=O)ncc2Cl)cc1`, 0% (active); for `COc1ccc(N(Cc2cccs2)C(=O)c2ccc(OCC(C)C)cc2)cc1`, 113%.
Take `Cc1c(C(=O)N2CCC(C)CC2)c(S(=O)(=O)NCc2ccc(Br)cc2)c(C)n1C`: the survival is 80%.
For `CN1CCN(C(c2ccccc2Cl)c2sc3nc(-c4ccco4)nn3c2O)CC1` (stereo unspecified) the value was 129%; for `Cc1nn(C)c(C)c1CCNC(=O)Nc1ccccc1C(F)(F)F`, 1% (active); for `CCC(=O)N1CCc2cc(Br)cc(S(=O)(=O)N3CCC(C(=O)Nc4ccccc4CC)CC3)c21`, 89%.
As to `CCC1CCCCN1S(=O)(=O)c1cc2c3c(c1)CC(=O)N3CCC2` (stereo unspecified), the survival is 95%.
The figure for `COc1ccccc1NC(=O)CSc1nncn2c1cc1sccc12` is 96%; for `O=C(c1cnc2cc(-c3ccccc3)nn2c1)c1cc([N+](=O)[O-])ccc1O` it is 19% (active); for `COc1ccc(CNC(=O)c2cc(Nc3ccc(C)cc3C)nc3ccccc23)cc1` it is 91%.
The figure for `COc1cccc(N2CC(NC(=O)c3ccco3)CC2=O)c1` (stereo unspecified) is 10% (active); for `Cc1ccc(NC(=O)CCc2c(C)nc3nc(C)nn3c2C)c(Cl)c1` it is 70%; for `CCN(CC)CCNC(=O)c1ccc2c(c1)NC(=O)C(CS(=O)(=O)Cc1cccc(Br)c1)N2` (stereo unspecified) it is 134%.
For the molecule `CCn1c(=O)c2cc(C(=O)N(CCN(C)C)Cc3ccccc3)sc2c2ccccc21`, the survival is 75%.
For `Cn1c(COc2ccccc2C(C)(C)C)nc2ccccc21`, the survival was -17% (active).
The figure for `Cc1nc2nc(NCc3ccccc3Cl)[nH]n2c(=O)c1Cc1ccccc1` is 86%; for `COc1ccc(N2CC(C(=O)NC3=NCCS3)CC2=O)cc1` (stereo unspecified) it is 102%.
For `CCOc1ccc(-c2c(C)nn3c(C)c(C(=O)Nc4cc(C)cc(C)c4)cnc23)cc1OCC` the value was 133%; for `CC(=O)c1cc2c(cc1N/C(=N/S(=O)(=O)c1ccc(C)cc1)c1ccccc1)OCO2`, 88%.
The figure for `Cc1ccc(NC(=O)c2c(C)oc3ccc(O)c(CN4CCCCC4)c23)cc1` is 86%; for `CCOCN(C(=O)Cn1c(C(C)O)nc2ccccc21)c1c(C)cccc1CC` (stereo unspecified) it is 117%.
`CC(=O)c1ccc(NC(=O)Cn2nc(C(F)(F)F)c3c2CCC3)cc1`: the survival is 66%.
The figure for `COc1ccc(OCc2nc3ccccc3n2C(C)C)cc1` is 102%; for `COc1ccc(-c2nnc(SCC#N)o2)cc1` it is 106%.
For `COc1ccc(CNc2oc(-c3ccc(COc4ccc(OC)cc4)o3)nc2C#N)cc1` the value was 129%; for `C#CCn1c(O)c(N=NC(=O)c2ccncc2)c2cc(Br)ccc21`, 110%; for `COC(=O)c1cc(-c2ccccc2)sc1N`, 116%.
The figure for `COc1ccc(-n2nc(-c3ccc(C)cc3)c3cnc4cc(F)c(F)cc4c32)cc1` is 85%; for `CC1=C(C(=O)Nc2ccccc2C)C(c2ccc[nH]2)n2ncnc2N1` (stereo unspecified) it is 99%.
Take `Cc1ccn2c(Nc3ccc(F)cc3)c(-c3ccccn3)nc2c1`: the survival was 79%.
For `CC(C)(C)OC(=O)N1CCC(c2c(C(=O)NCc3cccs3)cnn2-c2ccc(F)cc2F)CC1` the value was 81%; for `CC(C)(C)NSc1nc2ccccc2s1`, 68%; for `COc1ccc(OC)c(-n2cnc3cc(C(=O)NC4CCCC4)ccc32)c1`, 72%.
For `COc1ccccc1-c1nc(S(=O)(=O)c2ccc(Cl)cc2)c(N2CCCCCC2)o1` the value was 70%.
The figure for `COc1ccccc1OCc1nc(-c2cccc(C)c2)no1` is 0% (active).
Regarding `Cc1c(C(=O)NCc2ccc(F)cc2)oc2ccc(S(=O)(=O)N3CCCCC3)cc12`, the survival was 84%.
The figure for `Cc1cc(C(=O)Nc2cccc(C(F)(F)F)c2)c2c(C)nn(-c3cccc(F)c3)c2n1` is -1% (active); for `CCCCn1c(SCc2ccccc2C#N)nc2c(sc3ccccc32)c1=O` it is 14% (active).
The figure for `Cn1c(C(=O)NCc2ccc(F)cc2)cc2cc(S(=O)(=O)N3CCCCC3)ccc21` is 131%; for `CCc1ccc(NC(=O)c2ccc3c(c2)nnn3CC)cc1` it is -6% (active); for `COc1ccc(-c2noc(CN(C(=O)C(C)Oc3ccc(C)cc3)C(C)C)n2)cc1` (stereo unspecified) it is 77%.
Regarding `CN(CCCNC(=O)Cn1ncc2c([nH]c3ccccc32)c1=O)Cc1ccccc1`, the survival was 73%.
The figure for `Cc1[nH]c2ccccc2c1SCCNC(=O)c1ccc(F)cc1` is 64%; for `COc1cccc(N2CC(NC(=O)COc3ccc4ccccc4c3)CC2=O)c1` (stereo unspecified) it is 94%; for `CN(C)c1ccc(CNC(=O)C2COc3ccccc3C2)cc1` (stereo unspecified) it is 0% (active).
For `CCOC(=O)c1c(C)[nH]c(C)c1S(=O)(=O)N1CCC(C(=O)NCc2ccccc2)CC1` the value was 55%; for `COc1ccc(NC(=O)c2cn(-c3ccccc3)nc2-c2ccc(C)cc2)cc1`, 93%; for `CCCn1c2ccccc2c2cnn(CC(=O)NCC3CCN(Cc4ccc(C)cc4)CC3)c(=O)c21`, -1% (active).
With `CCc1ccc(-c2nc(CS(=O)CC(=O)NCc3ccc(F)cc3)c(C)o2)cc1` (stereo unspecified), the survival was 73%.
With `Cc1cccc(C)c1-n1ncc(C(=O)NCCCN2CCCCC2)c1C1CCN(C(=O)OC(C)(C)C)CC1`, the survival is 85%.
For `CCOC(=O)c1c(Nc2ccc(OC)cc2)nnc(-c2ccccc2)c1-c1ccccc1` the value was 5% (active).
For `Cc1ccc(OCCCC(=O)Nc2sc3c(c2C(N)=O)CCCC3)cc1` the value was 57%; for `CCOc1ccc(NC(=O)c2ccc3nc(C(C)C)oc3c2)cc1`, 70%.

For the origin of these results see PubChem BioAssay AID463173 (ICCB-Longwood Screening Facility, Harvard Medical School, 2010).
